The campaign covered roughly 85,000 compounds. About 5,100 (6%) were called active. This excerpt belongs to a sample that is enriched for actives. A number with no mark means an inactive call.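 How the source made its calls: active means viability at or below 40%; inactive means viability above 40%.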
assay: proliferation blockers of H69AR lung cancer cells, primary screen, cell-based, human, 86K library (AID 598); details: H69AR lung tumor viability, ATP luminescence, 72 h; at 10 µM; hits give low values;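 further: multidrug resistant small cell line overexpressing MRP-1 efflux transporter; 100% = mean luminescence of untreated control wells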

| Structure (SMILES) | viability |
| --- | --- |
| CCOC(=O)C1=C(C)NC(SC)=NC1c1ccccc1 (stereo not given) | 83.7% |
| CC(C)CCNC(=O)Cn1c(=O)oc2cc(S(=O)(=O)N3CC(C)CC(C)C3)ccc21 (stereo not given) | 40.8% |
| COc1ccc(/C(O)=C2\C(=O)C(=O)N(Cc3ccco3)C2c2ccc(OC)cc2OC)cc1 (stereo not given) | 97.1% |
| CCCCOc1ccc(CSC(=N)N)cc1[N+](=O)[O-] | 5.08% (active) |
| COC(=O)Nc1c(C)n(C)n(-c2ccccc2)c1=O | 99.9% |
| CC(C)c1nc2ccc(C(=O)O)cc2[nH]1 | 94.4% |
| CCC(=O)NC(Nc1nc2ccc(C)cc2s1)(C(=O)OC)C(F)(F)F (stereo not given) | 82.5% |
| O=S1(=O)C=C(SCCN2CCCC2)c2ccccc21 | 74.3% |
| Cc1ccccc1OCCC(=O)Nc1c(C)n(C)n(-c2ccccc2)c1=O | 91% |
| O=C(C(NS(=O)(=O)c1cccc2nsnc12)c1ccccc1)N1CCN(c2ccccc2)CC1 (stereo not given) | 52.6% |
| O=C(C(c1ccccc1)c1ccccc1)N1CCN(CC(O)COc2ccccc2)CC1 (stereo not given) | 27.1% (active) |
| CCOC(=O)c1nnn(-c2nonc2-n2cccc2)c1CN1CCC(C(=O)OCC)CC1 | 70.5% |
| COc1ccc2c(Cl)c(C(=O)NCc3ccco3)sc2c1 | 91.4% |
| CC(C)(C)c1nc2ccccc2c(=O)n1N1C(=O)c2ccccc2C1=O | 63.5% |
| Cc1cc(C)cc(N(CC(=O)N2CC=C(c3ccccc3)CC2)S(=O)(=O)c2c(C)noc2C)c1 | 22.6% (active) |
| COC(=O)C(NC(C)=O)(Nc1nc2c(s1)CCCC2)C(F)(F)F (stereo not given) | 91.5% |
| CCOC(=O)C(=O)Nc1nc(-c2ccccc2)c(CC)s1 | 103% |
| Cc1ccc2cc(CCNC(=O)c3c(-c4ccccc4Cl)noc3C)c(=O)[nH]c2c1 | 86.2% |
| COC(=O)COc1ccc2oc(=O)cc(C)c2c1 | 91.9% |
| CCC(C)NC(=O)c1ccccc1NC(=O)c1ccccc1N(C)S(C)(=O)=O (stereo not given) | 108% |
| CC1(C)CCCC2=C1CC1C(=O)N(c3ccccc3)C(=O)C1C2 (stereo not given) | 84% |
| Cc1cccc(NC(=O)CSc2nnc(-c3ccco3)o2)c1 | 96.2% |
| CCN(CC)CCNC(=O)CCCCCn1c(=O)[nH]c2cc(C(=O)OC)ccc2c1=O | 102% |
| O=C(COc1ccc(Cl)cc1)NCCSc1ccccc1 | 95.3% |
| CC1(C)Cc2c(sc3nc(SCC(=O)NCc4ccccc4)n(-c4ccccc4)c(=O)c23)CS1 | 24.1% (active) |

| Structure (SMILES) | viability |
| --- | --- |
| CCSc1ccccc1C(=O)NCc1ccc(OC)cc1 | 92.6% |
| O=C(O)[C@@H]1CCCN1c1ncnc2sc3c(c12)CCC3 | 86.5% |
| Cc1nn(Cc2ccccc2)c2c1C(c1ccccc1)C(C#N)=C(N)O2 (stereo not given) | 76.3% |
| CCCn1nnc2sc3c(c2c1=O)CCC(C)C3 (stereo not given) | 96.7% |
| COC(=O)c1sc(NC(=O)c2ccc(OC)cc2OC)nc1C | 69.8% |
| Cc1nc2ccccc2c(=O)n1CCCn1ccnc1 | 99% |
| Cc1coc2c(O)cc3c(c12)OC1(N2CCCCC2)C(=O)NCCCC31 (stereo not given) | 1.27% (active) |
| COc1ccc(C)cc1N(C)C(=O)c1coc(=O)c2ccccc12 | 94.7% |
| c1ccc(Nc2n[nH]nc2-c2ccccc2)cc1 | 94.2% |
| CCc1ccc(Nc2ncc3c(n2)CC(c2ccco2)CC3=O)cc1 (stereo not given) | 26.3% (active) |
| CS(=O)(=O)Nc1ccc(C(=O)N2CCCC2)cc1 | 89.1% |
| COc1cc(C)c(C(C)C)cc1S(=O)(=O)n1ccnc1 | 101% |
| CCn1c(Cc2ccccc2)nnc1SCC(=O)Nc1ccccc1 | 90% |
| COc1ccccc1NC(=O)C1=C(C)Nc2nnnn2C1c1cccc(Br)c1 (stereo not given) | 45.1% |
| CCOC(=O)c1c(C)nc2c(c1C)c(=O)oc1ccccc12 | 98.3% |
| Fc1ccccc1/C=C1\CCCC2=C1Nc1ncnn1C2c1ccccc1F (stereo not given) | 1.53% (active) |
| CCCCc1nc(NCCN)c(C#N)c2c1CSC(C)(C)C2 | 1.08% (active) |
| COC(=O)c1cc(NC(=O)CC2C(=O)NCCN2C(=O)c2ccc(F)cc2)cc(C(=O)OC)c1 (stereo not given) | 80% |
| CC(C)c1ccc(NC(=O)NC2CCCCC2)cc1 | 25.6% (active) |
| COc1ccccc1C(=O)N1CC2(C)CC1CC(C)(C)C2 (stereo not given) | 84.2% |
| COc1ccc(OC)c(NC(=O)CN2CCN(C(=O)c3ccco3)CC2)c1 | 73.5% |
| CCc1c(O)cc2n(c1=O)-c1ccccc1C2(C)C | 91.5% |
| Cc1[nH]n(-c2ccc(Cl)cc2)c(=O)c1/C=N/n1c(C)nc2ccccc2c1=O | 50.4% |
| C#CCN1C(=O)C(O)(CC(=O)c2cc(OC)ccc2OC)c2ccccc21 (stereo not given) | 17.6% (active) |
| CCOC(=O)N1CCN(C(=O)c2cc3c(-c4ccc(Cl)cc4)nn(C)c3s2)CC1 | 31.4% (active) |

| Structure (SMILES) | viability |
| --- | --- |
| Cc1ccc2nc(SC(C)C(=O)NCc3ccco3)[nH]c2c1 (stereo not given) | 85.7% |
| O=C(/C=C/NNC(=O)c1cccc(Br)c1)c1ccccc1 | 61.5% |
| COC(=O)C1C(=O)NCC1c1ccc(C)cc1 (stereo not given) | 82.2% |
| Cc1cc(C(=O)OC(C)C(=O)Nc2cccc(S(=O)(=O)N3CCOCC3)c2)c(C)o1 (stereo not given) | 102% |
| Cc1cc(C)n(-c2cc(Oc3ccccc3)ncn2)n1 | 100% |
| CC(=O)N1CCN(c2cccc(C)c2C)CC1 | 107% |
| Cc1cccc2cc(C#N)c(N3CCCC3)nc12 | 100% |
| C/C(=C\C(=O)c1cccnc1)Nc1ccc(C)c(C)c1 | 93.1% |
| CCOc1cc(NC(=O)c2ccco2)c(OCC)cc1NC(=O)COc1ccccc1 | 91.9% |
| O=C(CSc1nnc(-c2ccco2)n1-c1ccccc1)NCCc1ccccc1 | 82% |
| O=S(=O)(NCCc1ccccc1)c1ccccc1 | 103% |
| O=C(Nn1cc(C(=O)N2CCN(c3ccccc3F)CC2)c2ccccc2c1=O)c1cnccn1 | 34.7% (active) |
| Cc1ccc(NC(=O)N2CCC(c3nc4c(nnn4Cc4c(F)cccc4Cl)c(=O)[nH]3)CC2)cc1 | 67.6% |
| O=C(NC1CCCC1)C(c1ccccn1)N(C(=O)c1csnn1)C1CCCC1 (stereo not given) | 81.2% |
| O=C(NCc1ccc(Cl)c(Cl)c1)c1cccnc1 | 94.2% |
| COC(=O)c1cc2nc(-c3ccccc3)cc(C(F)(F)F)n2n1 | 90.6% |
| O=C(Cn1cnc2ccccc2c1=O)NCC1COc2ccccc2O1 (stereo not given) | 104% |
| Cc1ccc(OCC(=O)N2CCN(C(=O)c3cccnc3)CC2)cc1 | 86.2% |
| CCOC(=O)Cn1c(N)c(C(=O)OC)sc1=S | 105% |
| C/C(=N\NC(=O)c1nc(C)cc(C)n1)c1ccccc1 | 99.7% |
| CCOC(=O)CSC1=C(C#N)C(c2ccco2)C(C(=O)OCc2ccccc2)=C(C)N1 (stereo not given) | 22.2% (active) |
| CCCC(C)C(=O)Nc1ccc(NC(C)=O)cc1 (stereo not given) | 103% |
| Nc1ccc(Nc2ccccc2)cc1 | 15.3% (active) |
| COc1ccc(S(=O)(=O)Nc2ccc3oc(C)c(C(C)=O)c3c2)cc1 | 18.7% (active) |
| CNc1nc(SC)nc(N(C#N)CC(=O)OC)n1 | 92.4% |

| Structure (SMILES) | viability |
| --- | --- |
| O=C(Nc1ccc(S(=O)(=O)N2CCc3ccccc3C2)cc1)c1ccccc1 | 69% |
| CC(=NCc1ccco1)c1c(C(F)(F)F)[nH]n(-c2nc3ccccc3s2)c1=O | 63.2% |
| CC1CCN(C(=O)CN(c2ccc(Oc3ccccc3)cc2)S(C)(=O)=O)CC1 | 85% |
| CCCOc1ccccc1C1CC(=O)Nc2cc3c(cc21)OCO3 (stereo not given) | 25.9% (active) |
| COc1ccc(C)cc1S(=O)(=O)Nc1cccc(Cl)c1Cl | 97.3% |
| CCC(=O)NCCc1nc2ccccc2n1CC | 95.2% |
| COc1ccc(NC(=O)Nc2ccc3nc(C)c(C)nc3c2)cc1 | 90.7% |
| CCOc1cccc(-c2nnc3sc(COc4ccc(OC)cc4)nn23)c1 | 51.3% |
| CC1=CC(=O)C=CC1(C)C(Cl)(Cl)Cl (stereo not given) | 105% |
| COC(=O)c1cc(NC(=O)C2C3C=CC(C3)C2C(=O)O)cc(C(=O)OC)c1 (stereo not given) | 94.8% |
| OC(COc1cccc2ccccc12)CN1CCN(c2ccccn2)CC1 (stereo not given) | 86.3% |
| COC(=O)Nc1ncc(CN2CCCCC2)s1 | 92.5% |
| CSc1nc2ccc(S(=O)(=O)N3CCc4ccccc43)cc2s1 | 64.1% |
| CC(C)(C)c1ccc(C(=O)NCC(=O)OCN2C(=O)c3ccccc3C2=O)cc1 | 104% |
| CC(NC(=O)CSc1nc2c(cc1C#N)CN(C)CC2)c1ccccc1 (stereo not given) | 15.6% (active) |
| Cc1nnc(C)n1/N=C/c1ccc(C(C)C)cc1 | 106% |
| CCC(=O)NC(Nc1cc(C)ccn1)(C(F)(F)F)C(F)(F)F | 99% |
| COc1ccc(-c2ccc(-c3noc(-c4ccncc4)n3)c(OC)n2)cc1 | 93.4% |
| COc1ccccc1-c1c(C)nn2c(C)c(C(C)=O)cnc12 | 89.8% |
| CCOc1ccccc1NC(=O)Nc1cc(OC)ccc1OC | 93.8% |
| O=C(Nc1ccc(Cl)cc1)c1cc2nc(C3CC3)cc(C(F)(F)F)n2n1 | 79.5% |
| CCOc1ccc2[nH]c(=O)c(CN(Cc3nnnn3CCc3ccccc3)CC3CCCO3)cc2c1 (stereo not given) | 85.5% |
| COc1ccc(C2=NOC(C(=O)NCc3ccco3)C2)cc1OC (stereo not given) | 28.7% (active) |
| CC1(C)Cc2c(C#N)c(SCc3nc4ccccc4[nH]3)nc(N3CCOCC3)c2CO1 | 37.1% (active) |
| CC(Cc1cccs1)NC(=O)NC1CCCCC1 (stereo not given) | 87% |

Source: PubChem BioAssay AID598 (SRMLSC, 2007)
